# Screening data from PubChem.
# D1 agonist = human D1 receptor agonism; P21728; HEK293 T-REx D1 cells, calcium flux, agonist mode; activation, % at 2 µM; 360,000 tested, 1% active; AID 504660; in the data active means activation above about 30%; further: 0% is about no effect
# Target sequence (P21728 whole entry, looked up): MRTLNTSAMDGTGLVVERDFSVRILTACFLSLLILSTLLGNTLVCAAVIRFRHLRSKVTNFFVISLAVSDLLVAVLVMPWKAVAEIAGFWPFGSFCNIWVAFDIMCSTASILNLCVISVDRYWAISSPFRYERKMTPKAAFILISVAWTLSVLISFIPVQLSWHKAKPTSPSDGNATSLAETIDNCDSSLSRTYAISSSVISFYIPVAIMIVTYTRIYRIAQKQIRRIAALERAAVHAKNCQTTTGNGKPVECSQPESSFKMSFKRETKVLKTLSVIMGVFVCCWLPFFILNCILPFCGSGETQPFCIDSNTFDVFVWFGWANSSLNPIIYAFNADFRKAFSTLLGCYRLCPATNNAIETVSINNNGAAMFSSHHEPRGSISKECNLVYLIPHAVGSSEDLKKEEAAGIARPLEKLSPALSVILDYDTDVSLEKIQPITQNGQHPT
#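 Agonism was scored from calcium flux recorded over 180 s (1 read/s) after pintool compound addition, following a 10-cycle baseline. Cells were inducible force-coupled HEK293 TREx D1, plated overnight at 30 C and loaded with no-wash calcium dye.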
# DRD3 antagonist = D3 dopamine receptor (human) antagonism | P35462 | max response, negative = inhibition, % | 360,000 tested, 2.5% active | AID 652054 | D3R cells, DiscoveRx beta-arrestin luminescence, antagonist mode; active compounds read low; in the data active means max response below about -50%; inconclusive means no clear call, values can overlap the other calls; further: on the % scale 0 is the no-effect control and ±100 the full control effect
#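 Cells plated overnight at 1500 cells/well, then exposed to library compounds with dopamine controls for 90 minutes at 37 degrees C. DiscoveRx reagent added for 30–60 minutes at room temperature; luminescence read, quantitative HTS format.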
# D3 ag = activates the human D3 dopamine receptor. D3R DiscoveRx beta-arrestin cells, luminescence, 90 min. max activation, %. AID 652048. 410,000 tested, 0.58% active; in the data active means max activation above about 30%; further: 0% is about no effect
#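 Agonist mode: compounds and dopamine controls were applied to plated cells for 90 min at 37 degrees C after an overnight attachment at 1500 cells/well. Luminescent read-out followed 30 - 60 minutes at room temperature with DiscoveRx detection reagent.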
# D1 antag = antagonists of human D1 dopamine receptor; P21728; activity change, negative = inhibition, % at 10 µM; HEK293 TREx D1 cells, calcium flux, dopamine EC80; active compounds read low; AID 504652; 360,000 tested, 3.2% active; in the data active means activity change below about -30%; further: on the % scale 0 is the no-effect control and ±100 the full control effect
#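 Allosteric or orthosteric antagonism assessed as attenuation of the calcium response to EC80 dopamine, added 180 s after compound, in induced HEK293 Trex D1 cells loaded with no-wash calcium dye.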
# D1 PAM = human D1 dopamine receptor positive modulation; potentiation, % at 10 µM; HEK293 TREx D1 cells, calcium flux, dopamine EC20 potentiation; 360,000 tested, 0.036% active; P21728; in the data active means potentiation above about 30%; further: 0% is about no effect
# Active calls of the source: *; ? = inconclusive; · = no result given. Only some compounds are listed: those with a hit (about 6.1% of all), similar ones and a draw of the others.
SMILES,D1 agonist,DRD3 antagonist,D3 ag,D1 antag,D1 PAM
CC1(c2ccccc2)NC(=O)N(CC(=O)Nc2ccc(C(N)=O)cc2)C1=O (centres undefined),1,-9,7,-11,16
O=C(CSc1cccc[n+]1[O-])N1CCCCCC1,3,8,-2,-34*,1
CC(NN)c1ccccc1 (centres undefined),·,·,-4,·,·
N#Cc1cc(C(=O)c2ccccc2O)cn(-c2ccc(Cl)cc2)c1=O,19,16,1,-2,-3
Cc1nc2c(C(=O)N3CCN(C)CC3)cnn2c(C)c1Cc1ccc(Cl)cc1,1,-75*,-37,-15,0
CN1[C@@H](CC(=O)c2ccccc2)CCC[C@H]1C[C@H](O)c1ccccc1,8,-75*,-91,-9,-5
COc1ccccc1C(=O)NC1CCN(C(=O)Nc2ccc(C)cc2)CC1,1,15,5,-1,-4
CCc1ccc2c(c1)Sc1ccccc1CC2N1CCN(C)CC1 (centres undefined),·,-116*,-19,·,·
Cc1cc(C)cc(N(C(=O)c2ccccn2)C(C(=O)NC2CCCCC2)c2ccncc2)c1 (centres undefined),0,-11,-9,15,4
CCOC(=O)N/N=C(/c1ccccc1)C1CCCCC1,0,6,-8,15,2
CC(CC(=O)O)CC(=O)Nc1ccccc1C(=O)O (centres undefined),4,29,3,-30*,-4
O=C(O)c1ccc(NCc2cccnc2)c([N+](=O)[O-])c1,6,-83*,-5,6,0
O=C(CCn1cnnn1)N1CCCC(Nc2ccc(F)cc2)C1 (centres undefined),11,6,0,-35*,-4
COc1ccc(C(=S)N2CCN(C)CC2)cc1,2,-74*,2,-1,4
CC(C)C[C@@H]1NC(=O)[C@H](CCCN)NC(=O)[C@H](C(C)C)NC(=O)[C@@H]2CCCN2C(=O)[C@@H](Cc2ccccc2)NC(=O)[C@H](CC(C)C)NC(=O)[C@H](CCCN)NC(=O)[C@H](C(C)C)NC(=O)[C@@H]2CCCN2C(=O)[C@@H](Cc2ccccc2)NC1=O,·,·,31*,·,·
CCn1cc(CN2CCC(C(=O)Nc3cccc(-c4cccc(OC)c4)c3)CC2)c(C)n1,4,?,-32,13,-5
Cn1nc(C(F)(F)F)c2cc(C(=O)Nc3ccc(C(F)(F)F)cc3)sc21,21,18,4,-45*,-7
CCCOc1ccc(/C=N/NC(=O)c2ccc3c(c2)OCO3)c(OCCC)c1,5,3,0,-42*,·
O=C(c1ccc2c(c1)N(Cc1ccc(F)cc1)C(=O)c1ccccc1S2(=O)=O)N1CCCCC1,5,·,-6,2,0
N#C/C(=C/c1ccc(CNC(=O)C(=O)Nc2cc(Cl)cc(Cl)c2)o1)C(=O)NCc1cccnc1,0,-28,1,-63*,-5
O=C(COc1ccccc1)Nc1nn[nH]n1,0,-8,-2,9,1
CCOc1ccccc1Nc1ccnc2cc(Cl)ccc12,5,5,-2,-12,-6
CCOC(=O)c1c(C)oc2c1c(C(c1ccccc1)N1CCOCC1)c(O)c1ccccc12 (centres undefined),1,7,-6,-1,-2
CN(C)CCNC(=O)C(=O)NCC(c1cccnc1)N1CCN(c2ccc(F)cc2)CC1 (centres undefined),-1,·,4,-2,3
Cc1ccc(S(=O)(=O)N2CCOCC2)cc1NC(=O)CNCc1ccccn1,2,1,52*,-14,-3
SMILES,D1 agonist,DRD3 antagonist,D3 ag,D1 antag,D1 PAM
O=C(NNC(=O)C1CC(=O)N(Cc2ccccc2)C1)c1ccc(F)cc1 (centres undefined),1,1,1,5,4
C#CCOCCOCCOCCNc1nc(N2CCN(C(=O)CCCCCCCCCCNC(=O)[C@H](CCCN=C(N)N)n3cc(C[C@@H](C)CC)nn3)CC2)nc(N2CCN(C(=O)CCCCCCCCCCNC(=O)[C@@H]([C@H](C)CC)n3cc(CCCCCN)nn3)CC2)n1,6,·,·,15,35*
FC(F)Oc1ccc(-c2csc(=Nc3cccnc3)n2CC2CCCO2)cc1 (centres undefined),15,43,17,-31*,-2
Cc1ccc(-c2c(CN3CCN(c4cccc(C)c4)C(C)C3)csc2C)cc1 (centres undefined),1,·,-4,-23,2
COc1ccc(/C=C2\CCC(C3CCCC3)C2=O)cc1Cn1cccn1 (centres undefined),11,-16,5,3,0
O=C(/C=C/c1cn(CC(O)CN2CCCCCC2)c2ccccc12)c1cccs1 (centres undefined),77*,5,-26,-21,-8
CC1(C(=O)NCCc2ccccc2)Cc2c(-c3cccc(C(F)(F)F)c3)ccnc2O1 (centres undefined),·,?,-5,·,·
COc1ccc(S(=O)(=O)N2CCOCC2)cc1NC(=O)c1c(C)noc1C,·,14,5,·,·
COC(=O)c1ccc2c(c1)C(C)(C)C(/C=C/c1ccc(OC)c(OC)c1OC)=[N+]2C,5,-88*,-21,-2,-7
CSCCC(/C(O)=C(\C#N)c1nc2ccccc2[nH]1)N1C(=O)c2ccccc2C1=O (centres undefined),1,-12,-5,-31*,2
N#CNC(=Nc1cccc(C(F)(F)F)c1)SCc1ccc(C(=O)O)cc1,1,-2,-7,-10,-2
O=C(NCc1ccc(F)cc1)c1c(O)c2cccc3c2n(c1=O)CCC3,1,1,6,2,-4
CC(C(=O)NCC1CCCCC1)N1CCN(S(=O)(=O)/C=C/c2ccccc2)CC1 (centres undefined),0,-10,-2,-13,1
COC(CNC(=O)c1ccc(N2CCc3ccccc32)c([N+](=O)[O-])c1)OC,10,-8,-3,-31*,-5
O=C(NCC(c1ccco1)N1CCc2ccccc2C1)c1ccc(F)cc1 (centres undefined),7,-21,-26,-12,9
O=C(Nc1ccc(-c2nc3ccccc3s2)cc1)c1cc(-n2cnnc2)ccc1Cl,7,23,16,-42*,-13
CCOC(=O)C1CCC(CN(Cc2ccccc2)S(=O)(=O)c2ccc([N+](=O)[O-])cc2)CC1 (centres undefined),9,-14,-1,-4,-2
COc1cc(C#Cc2ccc3cc(C(C)(C)O)oc(=O)c3c2)cc(OC)c1,4,70,31*,·,-4
NC(=O)c1ccc(-n2nnnc2Oc2ccccc2)cc1,-2,20,-4,-49*,2
CN(Cc1ccccc1)C(=O)c1ncn2c1c(=O)[nH]c1cccnc12,·,8,-2,·,·
C=CCC[C@@H](Cc1ccc(F)cc1)C(=O)OC[C@@H](NC(=O)[C@@H](CC=C)CC(=O)N[C@H](CO)Cc1ccccc1)C(C)(C)C,·,-63*,-16,·,·
O=C(CCCOc1ccc(Cl)cc1Cl)N1CCN(c2ccccn2)CC1,3,12,4,6,11
COc1cccc(NC(=O)OCCN2CCN(Cc3ccccc3)CCC2=O)c1,5,19,44*,6,-5
O=C(Nc1ccc(F)cc1F)N1CCN(c2ccc(Cl)c(Cl)c2)CC1,28,·,-11,-32*,-3
CCn1c(COc2ccccc2C)nnc1SCc1nc2ccccc2c(=O)[nH]1,2,·,·,-30*,-3
CCCCn1c(N)c(N(CCOC)C(=O)c2ccc(C)c(S(=O)(=O)N3CCCCC3)c2)c(=O)[nH]c1=O,6,10,5,-38*,-2
COC(=O)Cc1ccc(NC(=S)N2CCC(Cc3ccccc3)CC2)cc1,1,20,22,-32*,-7
